From PubChem BioAssay (EPA / NIEHS)
Several values for one entry are separate records, joined by “and”; a condition that tells them apart may be missing. Equal values may be shown once. Records with an inconclusive call do not appear. Where a structure was tested more than once in an assay, its records may differ in their call. Activity calls are given as the source filed them. The calls were made as follows, unless noted: active = hit-call score of the fitted dose curve at least 0.9, where 1 is the maximum; inactive = score below 0.9.

How the values were obtained:
[1] = ATG_NF_kB_CIS: Attagene CIS-FACTORIAL HepG2 Assay for human Nuclear Factor Kappa B (NF-kB) (AID 2282991); conditions: HepG2 Attagene cis-factorial NF-kB reporter mRNA; actives raise or lower the signal
Summary of the method: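 HepG2, transient multi-reporter transfection, cis promoter elements (endogenous TFs). 24 h exposure. Total RNA → RT → PCR → 6-FAM label → HpaI → CE. Gain/loss vs DMSO.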

[2] = ATG_NRF2_ARE_CIS: Attagene CIS-FACTORIAL HepG2 Assay for human Nuclear Factor Erythroid 2 Related Factor 2 (NFR2) response to Antioxidant Response Elements (ARE) (AID 2282992); conditions: HepG2 Attagene ARE/NRF2 reporter, transcription factor activity; actives raise or lower the signal;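 as to AC50: reporter mRNA level measured by RT-PCR and capillary electrophoresis fluorescence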
Summary of the method: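 Fluorescence intensity of reporter-specific cDNA fragments, separated by capillary electrophoresis, reflects mRNA induction in transfected HepG2 cells at 24 h. Activity is fitted bidirectionally, DMSO serving as baseline.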

[3] = ATG_Oct_MLP_CIS: Attagene CIS-FACTORIAL HepG2 Assay for human Octamer-Binding Transcription Factor (Oct) (AID 2282993); conditions: HepG2 Attagene cis-factorial Oct reporter, mRNA; actives raise or lower the signal
Summary of the method: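 After 24 h compound exposure, transfected HepG2 cells were lysed for total RNA; reporter-specific cDNA was PCR-amplified, fluorescently labelled and sized by capillary electrophoresis. Bidirectional curve fitting used DMSO as baseline.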

[4] = target: Cellular tumor antigen p53 (Homo sapiens) (UniProt P04637); test: ATG_p53_CIS: Attagene CIS-FACTORIAL HepG2 Assay for human p53 Transcription Factor (AID 2282994); conditions: HepG2 p53 cis-element reporter, Attagene mRNA; actives raise or lower the signal
Summary of the method: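 Transiently transfected HepG2 (multiple cis reporter transcription units); exposure 24 h; reporter RNA via RT-PCR, 6-FAM extension, 2 h HpaI digest at 37 C, CE detection; DMSO baseline.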

[5] = target: human Peroxisome Proliferator-activated Receptor alpha (PPARa), PPARA (gene 5465) (UniProt Q07869); test: ATG_PPARa_TRANS: Attagene TRANS-FACTORIAL HepG2 Assay for human Peroxisome Proliferator-activated Receptor alpha (PPARa) (AID 2283001; active = hit-call score of the fitted dose curve at least 0.9, where 1 is the maximum)
Summary of the method: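 Cells (HepG2) are transfected with multiple reporter transcription units, exposed to chemical for 24 h, then total RNA is reverse-transcribed and amplified. Labelled products are quantified by capillary electrophoresis; induction is referenced to DMSO.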

[6] = target: Nuclear receptor subfamily 1 group I member 2 (Homo sapiens) (UniProt O75469); test: ATG_PXR_TRANS: Attagene TRANS-FACTORIAL HepG2 Assay for human Pregnane X Receptor (PXR) (AID 2283008; active = hit-call score of the fitted dose curve at least 0.9, where 1 is the maximum)
Summary of the method: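 Transient HepG2 transfectants carrying multiplexed reporter transcription units; PXR activity read through a Gal4 chimera. 24 h exposure. RT-PCR/CE fluorescence; upward curve fit referenced to DMSO.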

[7] = target: Retinoic acid receptor RXR-alpha (Homo sapiens) (UniProt P19793); test: ATG_RXRa_TRANS: Attagene TRANS-FACTORIAL HepG2 Assay for human Retinoid X Receptor alpha (RXRa) (AID 2283012; active = hit-call score of the fitted dose curve at least 0.9, where 1 is the maximum)
Summary of the method: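 Measures exogenous chimeric NR-GAL4 activity in transfected HepG2 liver cells after 24 h of dosing. Induced reporter mRNA was detected by RT-PCR with capillary electrophoresis, and gain of signal was analysed against DMSO.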

[8] = target: Peroxisome proliferator-activated receptor gamma (Homo sapiens) (UniProt P37231); test: ATG_PPARg_TRANS: Attagene TRANS-FACTORIAL HepG2 Assay for human Peroxisome Proliferator-activated Receptor-gamma (PPARg) (AID 2283007; active = hit-call score of the fitted dose curve at least 0.9, where 1 is the maximum)
Summary of the method: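 Multiplexed reporter transcription units in HepG2, 24 h dosing, reporter transcripts quantified by fluorescent RT-PCR and capillary electrophoresis. Increase over DMSO scored.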

[9] = target: human Retinoic Acid Receptor gamma (RARg), RARG (gene 5916) (UniProt P13631); test: ATG_RARg_TRANS: Attagene TRANS-FACTORIAL HepG2 Assay for human Retinoic Acid Receptor gamma (RARg) (AID 2283009; active = hit-call score of the fitted dose curve at least 0.9, where 1 is the maximum)
Summary of the method: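 TRANS format measured activity of exogenous NR-GAL4 fusion (RARg) in transfected HepG2 liver cells after 24 h dosing. Induced reporter RNA was detected by RT-PCR/capillary electrophoresis fluorescence, analysed in the positive direction against DMSO.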

[10] = target: human RAR-related Orphan Receptor gamma (RORg), RORC (gene 6097) (UniProt P51449); test: ATG_RORg_TRANS: Attagene TRANS-FACTORIAL HepG2 Assay for human RAR-related Orphan Receptor gamma (RORg) (AID 2283011; active = hit-call score of the fitted dose curve at least 0.9, where 1 is the maximum)
Summary of the method: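 Activity is scored as increase in GAL4-UAS reporter mRNA over DMSO, detected by fluorescent RT-PCR and capillary electrophoresis in HepG2 cells transiently expressing a RORg-Gal4 chimera, 24 h after dosing.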

[11] = target: Retinoic acid receptor alpha (Homo sapiens) (UniProt P10276); test: ATG_RARa_TRANS: Attagene TRANS-FACTORIAL HepG2 Assay for human Retinoic Acid Receptor alpha (RARa) (AID 2283005; active = hit-call score of the fitted dose curve at least 0.9, where 1 is the maximum)
Summary of the method: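 HepG2 cells transiently transfected with multiple reporter units expressing chimeric RARα-GAL4 fusion, with GAL4-UAS-driven reporters. After 24 h compound exposure, reporter mRNA induction quantified by RT-PCR and capillary electrophoresis with fluorescent labeling; gain-of-signal fitted relative to DMSO control.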

[12] = target: human RAR-related Orphan Receptor beta (RORb), RORB (gene 6096) (UniProt Q92753); test: ATG_RORb_TRANS: Attagene TRANS-FACTORIAL HepG2 Assay for human RAR-related Orphan Receptor beta (RORb) (AID 2283010; active = hit-call score of the fitted dose curve at least 0.9, where 1 is the maximum)
Summary of the method: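 Transfect HepG2 with multiple GAL4-UAS reporter transcription units; dose chemicals for 24 h; isolate RNA, reverse-transcribe and PCR-amplify reporter sequences; label, digest and resolve fragments by capillary electrophoresis; fit increases relative to DMSO.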

[13] = target: human Peroxisome Proliferator-activated Receptor delta (PPARd), PPARD (gene 5467) (UniProt Q03181); test: ATG_PPARd_TRANS: Attagene TRANS-FACTORIAL HepG2 Assay for human Peroxisome Proliferator-activated Receptor delta (PPARd) (AID 2283002; active = hit-call score of the fitted dose curve at least 0.9, where 1 is the maximum)
Summary of the method: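 Measured quantity: GAL4-UAS reporter transcript induction in HepG2 after 24 h chemical dosing, with NR-Gal4 chimeras supplied by transient transfection. Detection by RT-PCR and capillary electrophoresis; upward fit against DMSO.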

[14] = target: human Retinoic Acid Receptor beta (RARb), RARB (gene 5915) (UniProt P10826); test: ATG_RARb_TRANS: Attagene TRANS-FACTORIAL HepG2 Assay for human Retinoic Acid Receptor beta (AID 2283004; active = hit-call score of the fitted dose curve at least 0.9, where 1 is the maximum)
Summary of the method: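 HepG2, transient MRTU transfection, NR–Gal4 chimera, 24 h treatment; RT-PCR plus CE fluorescence detection of reporter mRNA; gain of signal vs DMSO.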

Measured: AC50

human Peroxisome Proliferator-activated Receptor delta (PPARd), PPARD (gene 5467), sequence (Q03181 whole entry, looked up, the tested form may be a part): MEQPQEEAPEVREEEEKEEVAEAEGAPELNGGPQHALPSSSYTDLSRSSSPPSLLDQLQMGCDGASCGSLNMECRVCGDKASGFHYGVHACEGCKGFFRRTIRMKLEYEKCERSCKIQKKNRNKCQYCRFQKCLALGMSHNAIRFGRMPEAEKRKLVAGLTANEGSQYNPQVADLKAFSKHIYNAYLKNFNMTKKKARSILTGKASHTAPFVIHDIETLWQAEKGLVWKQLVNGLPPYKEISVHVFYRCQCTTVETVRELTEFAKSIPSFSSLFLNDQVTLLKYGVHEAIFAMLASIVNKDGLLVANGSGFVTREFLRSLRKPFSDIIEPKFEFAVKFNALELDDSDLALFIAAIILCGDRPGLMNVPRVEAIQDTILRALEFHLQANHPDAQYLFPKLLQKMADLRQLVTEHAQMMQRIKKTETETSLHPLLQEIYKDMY
Retinoic acid receptor RXR-alpha (Homo sapiens), sequence (P19793 whole entry, looked up, the tested form may be a part): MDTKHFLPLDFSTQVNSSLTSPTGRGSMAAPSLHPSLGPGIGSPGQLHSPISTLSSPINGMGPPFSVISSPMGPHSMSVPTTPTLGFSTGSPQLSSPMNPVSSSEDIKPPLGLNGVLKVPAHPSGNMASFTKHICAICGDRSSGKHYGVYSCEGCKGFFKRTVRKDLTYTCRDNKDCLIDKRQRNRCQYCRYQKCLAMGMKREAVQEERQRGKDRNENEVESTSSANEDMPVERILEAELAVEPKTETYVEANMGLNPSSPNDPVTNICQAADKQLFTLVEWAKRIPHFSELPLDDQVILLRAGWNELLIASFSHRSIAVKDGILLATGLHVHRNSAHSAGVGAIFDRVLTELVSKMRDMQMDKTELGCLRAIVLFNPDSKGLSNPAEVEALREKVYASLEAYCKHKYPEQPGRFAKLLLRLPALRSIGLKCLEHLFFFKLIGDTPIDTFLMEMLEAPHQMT
human Retinoic Acid Receptor gamma (RARg), RARG (gene 5916), sequence (P13631 whole entry, looked up, the tested form may be a part): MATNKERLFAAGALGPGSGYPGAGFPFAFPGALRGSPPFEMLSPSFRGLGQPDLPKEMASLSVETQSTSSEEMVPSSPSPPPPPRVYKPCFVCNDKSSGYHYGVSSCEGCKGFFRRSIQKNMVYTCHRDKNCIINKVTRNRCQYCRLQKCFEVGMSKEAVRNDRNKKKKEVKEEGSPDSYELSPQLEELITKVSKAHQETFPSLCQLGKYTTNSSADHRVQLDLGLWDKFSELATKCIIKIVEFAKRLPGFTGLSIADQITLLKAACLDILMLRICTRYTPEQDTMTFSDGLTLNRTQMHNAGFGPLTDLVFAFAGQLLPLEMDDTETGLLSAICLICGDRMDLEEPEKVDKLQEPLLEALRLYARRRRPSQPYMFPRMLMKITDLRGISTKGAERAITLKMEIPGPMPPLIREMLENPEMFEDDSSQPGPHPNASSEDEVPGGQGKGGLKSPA
Nuclear receptor subfamily 1 group I member 2 (Homo sapiens), sequence (O75469 whole entry, looked up, the tested form may be a part): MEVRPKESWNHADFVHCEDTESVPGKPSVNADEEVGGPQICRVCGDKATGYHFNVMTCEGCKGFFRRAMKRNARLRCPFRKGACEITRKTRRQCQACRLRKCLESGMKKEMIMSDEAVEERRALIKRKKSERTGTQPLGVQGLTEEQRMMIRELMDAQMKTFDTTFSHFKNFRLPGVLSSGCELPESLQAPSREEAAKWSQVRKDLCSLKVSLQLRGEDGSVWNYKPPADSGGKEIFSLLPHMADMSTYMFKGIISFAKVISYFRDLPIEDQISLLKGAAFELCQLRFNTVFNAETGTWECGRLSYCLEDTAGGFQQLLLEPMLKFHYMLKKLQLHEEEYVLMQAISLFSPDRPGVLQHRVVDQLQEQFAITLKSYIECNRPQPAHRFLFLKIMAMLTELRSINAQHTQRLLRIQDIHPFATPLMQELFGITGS
human RAR-related Orphan Receptor beta (RORb), RORB (gene 6096), sequence (Q92753 whole entry, looked up, the tested form may be a part): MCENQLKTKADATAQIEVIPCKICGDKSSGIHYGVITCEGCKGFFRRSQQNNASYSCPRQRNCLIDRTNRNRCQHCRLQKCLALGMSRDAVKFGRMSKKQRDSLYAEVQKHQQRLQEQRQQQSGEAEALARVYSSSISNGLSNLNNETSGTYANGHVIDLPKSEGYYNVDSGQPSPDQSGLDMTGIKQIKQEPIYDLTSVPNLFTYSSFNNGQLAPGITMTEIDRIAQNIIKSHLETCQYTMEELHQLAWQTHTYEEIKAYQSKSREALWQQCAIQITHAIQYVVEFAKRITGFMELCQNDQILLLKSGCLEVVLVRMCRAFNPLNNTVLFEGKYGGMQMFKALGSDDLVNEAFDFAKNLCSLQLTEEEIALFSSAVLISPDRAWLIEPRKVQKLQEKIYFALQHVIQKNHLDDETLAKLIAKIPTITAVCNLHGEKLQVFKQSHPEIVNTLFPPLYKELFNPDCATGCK
human Peroxisome Proliferator-activated Receptor alpha (PPARa), PPARA (gene 5465), sequence (Q07869 whole entry, looked up): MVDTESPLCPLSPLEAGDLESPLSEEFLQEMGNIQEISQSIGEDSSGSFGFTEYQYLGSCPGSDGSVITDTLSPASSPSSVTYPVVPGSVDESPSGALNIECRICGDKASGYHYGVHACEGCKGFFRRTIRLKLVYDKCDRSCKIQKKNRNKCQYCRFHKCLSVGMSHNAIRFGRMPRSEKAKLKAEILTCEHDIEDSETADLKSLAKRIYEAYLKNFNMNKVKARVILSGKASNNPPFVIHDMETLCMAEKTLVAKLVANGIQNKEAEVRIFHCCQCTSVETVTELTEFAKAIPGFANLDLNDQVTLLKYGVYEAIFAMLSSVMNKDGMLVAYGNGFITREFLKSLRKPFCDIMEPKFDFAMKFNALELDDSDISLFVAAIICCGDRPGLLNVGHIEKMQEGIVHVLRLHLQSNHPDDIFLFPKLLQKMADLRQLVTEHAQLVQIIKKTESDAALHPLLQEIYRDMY
human RAR-related Orphan Receptor gamma (RORg), RORC (gene 6097), sequence (P51449 whole entry, looked up, the tested form may be a part): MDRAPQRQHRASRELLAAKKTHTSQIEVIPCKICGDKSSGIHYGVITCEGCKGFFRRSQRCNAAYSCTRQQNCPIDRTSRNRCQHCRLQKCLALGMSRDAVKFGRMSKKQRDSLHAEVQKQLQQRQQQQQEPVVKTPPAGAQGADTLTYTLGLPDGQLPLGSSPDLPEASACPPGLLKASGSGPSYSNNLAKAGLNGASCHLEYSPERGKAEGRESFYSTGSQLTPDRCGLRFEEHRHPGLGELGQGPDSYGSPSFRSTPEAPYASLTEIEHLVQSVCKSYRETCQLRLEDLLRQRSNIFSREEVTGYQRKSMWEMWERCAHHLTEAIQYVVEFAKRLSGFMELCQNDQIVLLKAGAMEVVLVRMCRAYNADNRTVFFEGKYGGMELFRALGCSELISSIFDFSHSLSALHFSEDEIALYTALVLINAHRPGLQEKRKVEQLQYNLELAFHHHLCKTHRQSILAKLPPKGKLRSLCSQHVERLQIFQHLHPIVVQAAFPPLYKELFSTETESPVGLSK
Cellular tumor antigen p53 (Homo sapiens), sequence (P04637 whole entry, looked up): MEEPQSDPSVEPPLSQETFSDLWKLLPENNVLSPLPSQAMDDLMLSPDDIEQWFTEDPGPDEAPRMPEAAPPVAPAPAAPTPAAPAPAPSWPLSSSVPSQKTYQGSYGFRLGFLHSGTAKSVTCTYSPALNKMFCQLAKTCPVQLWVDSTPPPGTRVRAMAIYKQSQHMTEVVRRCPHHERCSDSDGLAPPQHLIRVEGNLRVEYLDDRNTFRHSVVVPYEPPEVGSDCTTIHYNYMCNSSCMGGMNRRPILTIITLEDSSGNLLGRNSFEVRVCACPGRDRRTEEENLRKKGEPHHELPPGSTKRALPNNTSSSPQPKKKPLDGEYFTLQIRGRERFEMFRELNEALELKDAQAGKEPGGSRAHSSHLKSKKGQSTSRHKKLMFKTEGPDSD
Peroxisome proliferator-activated receptor gamma (Homo sapiens), sequence (P37231 whole entry, looked up): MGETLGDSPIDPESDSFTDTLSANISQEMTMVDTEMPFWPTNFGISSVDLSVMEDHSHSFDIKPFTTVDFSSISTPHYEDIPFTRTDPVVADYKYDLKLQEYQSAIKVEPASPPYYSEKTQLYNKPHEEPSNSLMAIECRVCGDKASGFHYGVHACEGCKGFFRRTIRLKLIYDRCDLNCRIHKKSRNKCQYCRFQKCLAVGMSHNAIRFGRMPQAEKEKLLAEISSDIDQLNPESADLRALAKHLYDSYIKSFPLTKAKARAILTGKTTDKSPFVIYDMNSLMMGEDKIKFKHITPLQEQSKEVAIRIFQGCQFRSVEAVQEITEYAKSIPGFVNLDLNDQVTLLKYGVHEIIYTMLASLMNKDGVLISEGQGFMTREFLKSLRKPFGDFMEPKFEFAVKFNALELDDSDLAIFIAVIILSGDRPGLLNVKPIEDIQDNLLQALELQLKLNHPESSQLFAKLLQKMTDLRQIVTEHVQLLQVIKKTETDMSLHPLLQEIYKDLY
Retinoic acid receptor alpha (Homo sapiens), sequence (P10276 whole entry, looked up, the tested form may be a part): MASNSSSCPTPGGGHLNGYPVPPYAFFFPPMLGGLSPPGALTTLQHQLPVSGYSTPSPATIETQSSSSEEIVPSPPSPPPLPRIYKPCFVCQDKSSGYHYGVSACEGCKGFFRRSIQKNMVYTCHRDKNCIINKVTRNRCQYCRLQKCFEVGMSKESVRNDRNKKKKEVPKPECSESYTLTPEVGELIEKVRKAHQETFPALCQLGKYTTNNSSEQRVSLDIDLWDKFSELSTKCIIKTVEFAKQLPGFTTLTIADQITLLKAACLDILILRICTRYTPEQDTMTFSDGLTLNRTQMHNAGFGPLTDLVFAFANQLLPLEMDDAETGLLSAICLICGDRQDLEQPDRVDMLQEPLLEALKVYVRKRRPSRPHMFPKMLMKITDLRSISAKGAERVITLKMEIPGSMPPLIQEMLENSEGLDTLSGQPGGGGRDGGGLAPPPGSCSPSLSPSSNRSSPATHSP

CCCCCCCCCCCC(=O)NCCCN(C)C
inactive: [1] | [2] | [5] | [6] | [7]
active: [3] 20.9 µM | [4] 20.2 µM

COCC1CCC(CO)CC1 (stereo unspecified)
inactive: [1] | [2] | [3] | [4] | [8] | [9]

CC(C)(C)c1ccc(CCC=O)cc1
inactive: [1] | [3] | [8] | [10] | [7]
active: [2] 130 µM | [4] 182 µM | [6] 29.3 µM

NC(C(F)(F)F)C(F)(F)F
inactive: [1] | [2] | [3] | [4] | [5] | [6] | [9]

O=C(F)C(F)(F)C(F)(F)C(F)(F)C(=O)F
inactive: [1] | [2] | [3] | [4] | [5] | [11] | [6] | [10] | [7]

FC(F)(F)C(F)(F)C(F)(F)Br
inactive: [1] | [2] | [3] | [4] | [11] | [8] | [6] | [9]

CC1=CC(=O)c2ccccc2C1=O
inactive: [1] | [3] | [4] | [5] | [11] | [8] | [9] | [12] | [7]
active: [2] 5.04 µM

C/C=C/C(=O)C1=C(C)CCCC1(C)C
active: [2] 3.93 µM | [3] 27.1 µM | [4] 164 µM | [8] 64.7 µM
inactive: [1] | [7]

Cc1cc(C(C)(C)C)c(O)c(C(C)(C)C)c1
inactive: [1] | [4] | [13] | [8] | [6]
active: [2] 57.7 µM and 60 µM | [3] 33.4 µM and 89.4 µM | [6] 27.3 µM | [7] 15.6 µM and 865 nM

C=Cc1ccc(O)c(OC)c1
inactive: [1] | [3] | [4] | [13] | [14] | [11] | [9] | [10] | [7]
active: [2] 6.89 µM | [8] 8.33 µM | [6] 70.3 µM

O=C(O)C(=O)O
inactive: [1] | [2] | [3] | [4] | [5] | [14] | [12] | [7]

c1cc[nH]c1
inactive: [1] | [2] | [3] | [4] | [5] | [14] | [8] | [9] | [12]

CCOCCOCC
inactive: [1] | [2] | [3] | [4] | [8] | [6] | [12]
